Measurements published in the OligoGym collection.

Target: MUSTN1
Assay: pooled miR-30 sensor sort-seq; sequence = guide strand
Details: shRNA
Also: reference of the scale not given here.

Sequence	sensor-assay potency score (higher = more potent)
TCACACTCTCGCATGACCTGGT	0.595
TTCCTGGTTCTTGGTCAGGTTT	-1.77
TCTTGGTCAGGTTTCCTCGGGC	0.0366
ACACTCTCGCATGACCTGGTAG	-0.661
TTCTTGGTCAGGTTTCCTCGGG	-0.747
TTGCTCACACTCTCGCATGACC	-1.08
TCGCATGACCTGGTAGGTCTTG	-0.987
AGCTTGCTCACACTCTCGCATG	-2.04
TCAAAGACAGTCTCGGTACCTG	-0.0062
TTTATTGGTGCTTCCAAGGTGC	0.442
TTGATTTCCTGGTTCTTGGTCA	0.114
TAGGTCTTGGACTTGATTTCCT	-0.449

Target: MUTED
Assay: as above
Details: shRNA

Sequence	sensor-assay potency score (higher = more potent)
TTTCTAAGAAGTCTATACCTAC	-0.621
TTTTTTGTCTACATTACTCATG	-0.517
TTTACATTTAACATGGACCATT	-1.07
TTTCTCACTAGCTACTAAGTGG	-0.662
TTTTCTGTGCTCTTCATCCACT	-0.826
TTGTTCTTTAAGCCTTTCCATG	-1.47
TTATCTTATAAAGCTTACCCAC	-1.06
TTGTCTACATTACTCATGCAGT	-0.842
TTGTTTACCATAAATCTCGAAA	-0.16
TAATAAACTATTGTTAACCCTG	0.0836
TAAGTGGTCACTATGAATCTTT	-0.505
TTTAACATGGACCATTTGCTGT	-1.08

Target: MYBL1
Assay: as above
Details: shRNA

Sequence	sensor-assay potency score (higher = more potent)
TAGTAGGTGTTCTAAACCCTAC	-0.956
TAGAATTATCAGTCCTTCCTGG	0.631
TTTGATAGAATTATCAGTCCTT	1.06
TAAAGGAACAGCTTCACTGTTG	-0.055
TTGAAGTACTACTGGTAGCTGT	0.338
TTCGCTTTCTTCTAACTTCATT	-1.09
TAATTTATCATCCTCGTCCCTT	-0.0916
TTCTTCTTTTAAAACTTCCCGA	-0.736
TAGATCTTCTAATAGTAGGTGT	0.293
TTCAAGTACAAGACTGACGTTA	0.474
TTTCTCTACACTGCTTGCCTAT	-0.646

Target: MYCBPAP
Assay: as above
Details: shRNA

Sequence	sensor-assay potency score (higher = more potent)
TTTCTTGTCTTCTTTGTCTTTG	-0.276
TTTTGTCTTGGTCATGACCAGA	-1.08
TTCTTTGTCTTTGATCCCCAGT	-0.525
TTCCAAAGAAAACCTGTCCTGA	-0.596
TTTTCTTTGACATTCTCTGAGG	-0.601
